# Compound activity: PubChem, several laboratories
# V-ATPase pH: yeast V-ATPase proton transport regulation by pHLuorin. S. cerevisiae, pHLuorin cytosolic pH fluorescence. response, % at 10 µM. 350,000 compounds, 0.37% hits. AID 504577; in the data active = response mostly above about 7.3%, no sharp cut-off; inactive = mostly below about 5.4%; also: actives read high
# AI-2 QS modul: Vibrio harveyi AI-2 quorum sensing modulation; 300,000 compounds, 0.4% hits; AID 2094; activity change, % at 7.5 µM; Vibrio harveyi JMH597 AI-2 luminescence/OD600 ratio, 9 h; active compounds read low; strain lacks LuxN and CqsS sensors; 0 = neutral-control median; in the data active = activity change below about -75%, passing the limit was not always enough;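 also: luminescence divided by OD600 gain over 9 h not by final OD600 alone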
# ATG4B inh: inhibitors of human ATG4B cysteine protease | ATG4B cleavage of LC3-PLA2, NBD-HPC fluorescence, 1 h | inhibition, % at 8.33 µM | 340,000 compounds, 0.51% hits | AID 504462; in the data active = inhibition above about 40%
# Target sequence (Q9Y4P1 whole entry, looked up): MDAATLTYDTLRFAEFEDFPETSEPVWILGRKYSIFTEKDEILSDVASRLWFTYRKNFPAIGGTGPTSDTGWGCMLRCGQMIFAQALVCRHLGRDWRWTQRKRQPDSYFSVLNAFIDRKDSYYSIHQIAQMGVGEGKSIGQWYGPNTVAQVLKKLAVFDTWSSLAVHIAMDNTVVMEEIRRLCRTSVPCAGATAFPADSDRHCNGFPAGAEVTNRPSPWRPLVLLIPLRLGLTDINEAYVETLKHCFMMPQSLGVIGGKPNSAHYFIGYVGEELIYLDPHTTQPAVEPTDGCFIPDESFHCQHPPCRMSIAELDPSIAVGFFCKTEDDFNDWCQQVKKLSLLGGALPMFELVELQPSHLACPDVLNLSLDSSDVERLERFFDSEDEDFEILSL
# Efflux pump inh: antifungal efflux pump inhibition, Nile Red retention; S. cerevisiae Candida pump triplex; 330,000 compounds, 0.44% hits; inhibition, % at 10 µM; AID 485275;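 active = plate passing quality check with inhibition over a set limit, or well fluorescence over plate mean plus 4 SD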;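 also: Nile Red retained in pooled yeast measured as flow cytometry median fluorescence; 0% = buffer negative control and 100% = Enniatin B positive control; higher means more Nile Red kept so more efflux inhibition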
# Mot1-301 SUMO: inhibitors of SUMOylation pathway: yeast Mot1-301 growth rescue; AID 2716; S. cerevisiae Mot1-301 growth rescue, ATP luminescence, 38.5C; percent above DMSO median, 100 means doubled; 320,000 compounds, 1% hits; growth rescue, % at 18.8 µM;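 active = every valid replicate shows activation above 250% relative to neutral control wells; inactive = the rest, any valid replicate at or below 250%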;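 also: OY570 slx delta 5 strain wells were the positive control but not used for scaling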
# Mot1 SUMO dose: inhibits SUMO pathway, affecting Mot1-301 yeast growth. shares compounds with Mot1-301 SUMO. S. cerevisiae Mot1-301 galactose growth, ATP luminescence, 24 h; -100 = growth of slx-deleted rescue strain. growth activity, percent, % at 42 µM. 2,300 tested, under 10 active;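 active = Signal drops as the depositor expects, and the fitted half-maximal dose is no more than ten times the top valid tested dose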;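 also: more negative values mean stronger growth rescue toward the control strain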
# The depositor's hits bear a star; u = inconclusive; x = no result shown; + = active, no number. Hits are enriched below; roughly 2.5% of the tested compounds scored in any of these assays.
SMILES,V-ATPase pH,AI-2 QS modul,ATG4B inh,Efflux pump inh,Mot1-301 SUMO,Mot1 SUMO dose
Cc1cc(C)cc(OCC(=O)NC2CCCc3ccccc32)c1 (stereo not given),-6.2,9.3,5.0,0.8,461.5*,0.3
Cc1cc(CNC(=O)C2CCC(=O)N(Cc3cccc(C(F)(F)F)c3)C2)no1 (stereo not given),-2.3,9.4,22.9,0.0,-18.8,x
O=c1nc(-c2ccccc2)cn[nH]1,-2.9,31.3,-4.6,0.0,569.5*,0.5
Cc1ccc(NC(=O)COC(=O)Cc2ccc(Br)cc2)cc1S(=O)(=O)N1CCOCC1,1.1,x,-9.1,0.0,4.3,x
Cc1cccc(OCC(=O)NS(=O)(=O)c2ccc(Br)cc2)c1,1.1,12.0,4.1,0.0,379.1,x
CCOC(=O)c1c(NC(=O)CN2CCOCC2)sc2c1CC(C)(C)OC2,-0.2,5.7,-15.0,-0.1,-16.4,x
O=C(CCl)N(Cc1cc(=O)[nH]c2ccccc12)c1ccccc1,-1.1,5.4,15.5,-0.2,490.8*,0.1
OCC[C@@H]1C[C@@H](O)[C@H](O)[C@@]2(CCCc3ccccc3O2)O1,1.9,7.8,-7.8,0.1,22.0,x
CCOC(=O)C1(CCOc2ccccc2)CCN(Cc2cccc(OC)c2O)CC1,-2.3,14.1,4.6,0.2,517.0*,-0.4
Cc1ccc(S(=O)(=O)N2CCCCC2)cc1NC(=O)c1ccc2c(c1)OCO2,-1.9,5.0,6.3,-0.3,-9.3,x
Cc1ccnc(NC(c2cccnc2)c2ccc3cccnc3c2O)c1 (stereo not given),-1.2,35.6,-1.6,0.3,+,-0.9
Cc1ccc(/C=C2\SC(N3CCCC3)=NC2=O)cc1,x,13.4,x,0.0,477.1*,-0.5
Cc1cccc(C(=O)OCC(=O)N2CCc3ccccc3C2)c1O,-1.0,x,8.2,0.1,9.1,x
Cc1cccc2c1c1ccc3c(c1n2C)C(=O)C=CC3=O,-1.0,x,0.4,x,x,x
Cc1cccc(CN(C(=S)Nc2c(C)cccc2C)c2cccnc2)c1,1.7,0.4,1.6,0.2,2.4,x
O=C(Nc1ccccc1)NN1CC(=O)N(c2ccc(Cl)cc2)CC1=O,-3.1,6.2,-6.5,-0.1,-2.1,x
Fc1ccccc1-n1cc(-c2ccccc2)[nH]c1=S,-3.2,23.0,-4.2,0.2,450.1*,-0.1
COc1cccc(NC(=O)Nc2cc(C(=O)NC(C)C)ccc2N2CC3CC(C2)c2cccc(=O)n2C3)c1 (stereo not given),-2.1,21.8,-7.4,-0.1,401.9*,0.5
Cc1c(C(=O)OCC(=O)Nc2ccc(S(N)(=O)=O)cc2)oc2c1ccc1ccccc12,-3.6,12.8,-9.9,0.1,500.1*,-0.6
Cc1cccc(/C=N/NC(=O)Cc2cccs2)c1,-3.0,u,4.0,0.2,908.2*,-0.2
Oc1c(C=Nc2ccc(Cl)cn2)sc2ccccc12,-2.5,-1.2,35.2,-0.1,-11.7,x
O=Nc1c(-c2cccc([N+](=O)[O-])c2)nc2ncccn12,x,u,x,0.8,556.1*,-0.1
Cc1cc(S(=O)(=O)N2CCCCC2CCNC(=O)C(=O)NCC2CCCO2)ccc1F (stereo not given),6.0,62.6,-6.3,0.1,390.5*,-0.2
CC[C@H]1CCCCc2ccccc2[C@@H](C(=O)C[C@@H](O)CC(C)=O)OC1=O,4.7,x,7.2,0.2,527.0*,-0.7
COc1ccc(C(=O)O/N=C(\N)c2cccc(C)c2)cc1OC,4.8,-4.8,-3.1,-0.1,232.7,x
SMILES,V-ATPase pH,AI-2 QS modul,ATG4B inh,Efflux pump inh,Mot1-301 SUMO,Mot1 SUMO dose
O=C(O)C1C2CCCCC2=C2CCCCC2C1C(=O)c1ccccc1 (stereo not given),-0.1,28.0,1.3,0.2,394.1*,-0.3
Cc1cccc(C(=O)NCC(=O)OCCOc2ccccc2Cl)c1,2.2,14.5,5.8,-0.2,-2.0,x
CC1CCN(C(=O)c2cc(-c3ccco3)on2)CC1,x,21.5,2.3,0.1,-2.0,x
Cc1ccccc1OCCN(C#N)c1nc(N(C)C)nc(N(C)C)n1,-0.6,16.3,-7.6,-0.1,6.4,x
C=C(C)Cn1c(SCC(=O)N/N=C/c2ccccc2OCC(=O)O)nnc1-c1ccc(Br)cc1,-0.5,-12.2,-3.7,0.1,571.7*,0.1
Cc1cc(N2CCC(C(=O)Nc3ccc(F)cc3)CC2)nc(-c2ccccc2)n1,-1.8,-2.8,-10.5,0.5,7.1,x
COc1ccc(OC(=O)c2ccc(Cl)cc2)c(C(C)=O)c1,1.3,25.0,-3.2,0.1,407.5*,0.0
